Experimental findings from PubChem BioAssay (NCI) are described below.

Where “and” joins values, the source holds several entries; their conditions need not be identical. Identical values can stand only once. The panel holds about 83,000 compounds, 20% with a hit somewhere; the sample as a whole holds those more often.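 Each cell line was grown in a 96-well plate and treated with one concentration of compound for 48 hours. Values below 10 were considered active.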 Values without a mark were called inactive. Calls of active or inactive are those of the source.

Some test systems named below: HCT-15 colon; HT29 colon; SNB-75 CNS; SNB-19 CNS; U251 CNS; PC-3 prostate; SK-MEL-5 melanoma; UACC-62 melanoma; LOX IMVI melanoma; SK-MEL-28 melanoma; SK-MEL-2 melanoma; EKVX NSCLC; SN12C renal; UO-31 renal; TK-10 renal; ACHN renal; CAKI-1 renal; A498 renal; CCRF-CEM leukemia; MOLT-4 leukemia.
Holding throughout (experiment): NCI-60 one-dose screen, 48 h (100 = growth as untreated, 0 = no growth, -100 = all killed)
Conditions in all cases: 10 µM unless noted

Regarding `O=[N+]([O-])c1cc(C(F)(F)F)ccc1Sc1ccc(C(F)(F)F)cc1[N+](=O)[O-]`, the growth was 71.2% with HCT-15 colon; 18.5% in the test on HT29 colon; 86% with SNB-75 CNS; 91.5% with SNB-19 CNS; 83.9% in the test on U251 CNS; 84.6% with PC-3 prostate. The growth in the test on SK-MEL-5 melanoma is 82.7%; with UACC-62 melanoma, 77.8%; in the test on LOX IMVI melanoma, 28.1%; with SK-MEL-28 melanoma, 80.6%; in the test with SK-MEL-2 melanoma, 73.3%; with EKVX NSCLC it was 87%. The growth is 72.8% in the test on SN12C renal; 77.3% with UO-31 renal; 98.7% in the test with TK-10 renal; 86.6% with ACHN renal; 44.7% in the test on CAKI-1 renal; 87% in the test with A498 renal. Further, the figures for the growth in the test with CCRF-CEM leukemia and in the test on MOLT-4 leukemia were 14.5% and 9.53% (active), respectively.
On to `Cc1ccc2nc3ccccc3c(NCc3ccc(Cl)cc3)c2c1`, for which the growth with HCT-15 colon was 14.5%; in the test with HT29 colon it was 5.35% (active); in the test on SNB-75 CNS it was 66.5%; in the test on SNB-19 CNS, 50.3%; in the test with U251 CNS, 25.1%; in the test with PC-3 prostate, 39.1%. Also, the growth with SK-MEL-5 melanoma was 54%; in the test on UACC-62 melanoma, 74%; in the test with LOX IMVI melanoma, -57.1% (active); in the test on SK-MEL-28 melanoma it was 75.5%; in the test on SK-MEL-2 melanoma, 102%; in the test with EKVX NSCLC, 55.4%. For the same molecule, the growth with SN12C renal is 39.6%; in the test with UO-31 renal, 24.5%; in the test with TK-10 renal, 82.4%; with ACHN renal, 33.3%; with CAKI-1 renal, 45.7%; with A498 renal it was 13%. Further, the growth in the test with CCRF-CEM leukemia was 18.2%; in the test with MOLT-4 leukemia, 0.0972% (active).
Regarding `CN1CCN(Cc2ccc(NC(=O)c3nc4ccc5[nH]ncc5c4c4c3CCCC4)cc2C(F)(F)F)CC1`, the growth in the test on HCT-15 colon is -74.6% (active); in the test with HT29 colon it was -83.2% (active); with SNB-75 CNS, -90% (active); in the test with SNB-19 CNS it was -88.8% (active); in the test on U251 CNS, -91% (active); with PC-3 prostate it was -83.5% (active). The growth in the test with SK-MEL-5 melanoma was -92.6% (active); with UACC-62 melanoma, -87.5% (active); in the test with LOX IMVI melanoma, -94.9% (active); in the test with SK-MEL-28 melanoma it was -85.8% (active); in the test with SK-MEL-2 melanoma, -63.5% (active); with EKVX NSCLC, 37.2%. Further, the growth is -88.7% (active) with SN12C renal; -85.9% (active) with UO-31 renal; -86.7% (active) with TK-10 renal; -79.4% (active) in the test with ACHN renal; -46.6% (active) in the test on CAKI-1 renal; 92.9% in the test on A498 renal. Also, the growth was -11.1% (active) with CCRF-CEM leukemia and -27% (active) with MOLT-4 leukemia.
In the case of `CC(=O)N1N=C(c2ccc(Nc3nc(Nc4ccc(F)cc4)nc(Nc4ccc(Cl)cc4)n3)cc2)CC1c1ccc(N(C)C)cc1` (stereo not given), the growth is 38.4% in the test with HCT-15 colon; 36.8% with HT29 colon; 40.3% in the test with SNB-75 CNS; 59.2% in the test on SNB-19 CNS; 53.7% with U251 CNS; 22.2% in the test with PC-3 prostate. The growth was 32.4% in the test with SK-MEL-5 melanoma; 35.2% with UACC-62 melanoma; 63.1% in the test with LOX IMVI melanoma; 60% in the test on SK-MEL-28 melanoma; 30.8% with SK-MEL-2 melanoma; 43.1% with EKVX NSCLC. In addition, the growth in the test on SN12C renal is 66%; with UO-31 renal, 50.8%; in the test on TK-10 renal, 50.5%; with ACHN renal it was 61.8%; with CAKI-1 renal it was 35.3%; in the test on A498 renal, 68.4%. For the same molecule, the growth was -27.6% (active) in the test with CCRF-CEM leukemia and 29.4% in the test with MOLT-4 leukemia.
Consider `N#C/C(=N\Nc1ccc(Cl)cc1)C(=O)Nc1cc(-c2ccccc2)nn1-c1ccccc1`, for which the growth with HCT-15 colon is 9.38% (active); in the test with HT29 colon it was 34.1%; in the test on SNB-75 CNS, 62.1%; in the test with SNB-19 CNS it was 30.4%; in the test with U251 CNS, 23.1%; in the test on PC-3 prostate it was 6.71% (active). Moreover, the growth with SK-MEL-5 melanoma is -31% (active); in the test on UACC-62 melanoma, 3.27% (active); in the test on LOX IMVI melanoma, 73.5%; in the test with SK-MEL-28 melanoma, 38.6%; in the test with SK-MEL-2 melanoma it was 10.5%; in the test with EKVX NSCLC, 24.4%. For the same molecule, the growth was 0.137% (active) in the test on SN12C renal; 47.1% in the test on UO-31 renal; 28.6% with TK-10 renal; 33.9% with ACHN renal; 21.5% in the test with CAKI-1 renal; 3.5% (active) in the test with A498 renal. For the same molecule, the figures for the growth in the test with CCRF-CEM leukemia and with MOLT-4 leukemia were 15.3% and 26.1%, respectively.
With `Clc1ccc(/C=N\N2CCCCCC2)cc1`, the growth in the test with HCT-15 colon is 95.7% and 92.9%; in the test on HT29 colon it was 101% and 84.9%; in the test with SNB-75 CNS it was 100% and 110%; with SNB-19 CNS it was 96.4% and 109%; in the test on U251 CNS, 92.3% and 98.5%; in the test on PC-3 prostate, 105%. Also, the growth with SK-MEL-5 melanoma is 98.2% and 106%; in the test on UACC-62 melanoma, 92.1% and 104%; with LOX IMVI melanoma, 102%; with SK-MEL-28 melanoma, 104% and 107%; in the test on SK-MEL-2 melanoma it was 122% and 106%; with EKVX NSCLC it was 88.7% and 90.9%. The growth was 90.9% and 106% in the test with SN12C renal; 88.4% in the test on UO-31 renal; 105% and 103% with TK-10 renal; 99.5% and 102% in the test on ACHN renal; 124% and 94.9% in the test on CAKI-1 renal; 79.6% in the test on A498 renal. For the same molecule, the growth with CCRF-CEM leukemia is 101%; in the test with MOLT-4 leukemia, 109% and 99.4%.
As for `COc1ccc(-c2[nH]c3ccccc3c2-c2ccc(OC)cc2)cc1`, the growth was 39.8% with HCT-15 colon; 29.8% with HT29 colon; 31.5% in the test on SNB-75 CNS; 53.6% in the test on SNB-19 CNS; 44% in the test on U251 CNS; 47.5% with PC-3 prostate. Besides, the growth in the test on SK-MEL-5 melanoma was 58.1%; with UACC-62 melanoma, 56.7%; in the test on LOX IMVI melanoma, 46.3%; in the test with SK-MEL-28 melanoma it was 51.4%; in the test with SK-MEL-2 melanoma it was 64.6%; with EKVX NSCLC it was 73.8%. The growth with SN12C renal was 63.4%; with UO-31 renal, 67.7%; in the test with TK-10 renal, 87.4%; in the test with ACHN renal it was 65.3%; in the test on CAKI-1 renal it was 63.2%; in the test on A498 renal, 45%. Moreover, the growth in the test on CCRF-CEM leukemia was 9.28% (active); in the test with MOLT-4 leukemia, 49.9%.
